Compound activity deposited in PubChem by National Center for Advancing Translational Sciences (NCATS).
hERG WT inh – qHTS for Inhibitors of KCHN2 3.1: Wildtype qHTS; Voltage-gated inwardly rectifying potassium channel KCNH2 (Homo sapiens), Q12809; U2OS, BacMam KCNH2, thallium flux FluxOr; stronger effect = lower value; activity change, % at 1.84 µM; 340,000 compounds, 0.37% hits;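 active means maximum activity change below -70%; inconclusive means maximum activity change between -70% and -50%; inactive means maximum activity change above -50%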; further: on the % scale 0 is the no-effect control and ±100 the full control effect
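U2OS cells transduced with wild-type KCNH2 virus are loaded with FluxOr dye for 45 min, and thallium flux is measured in kinetic reads before and after stimulation buffer. Rate constants are normalized to DMSO controls.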
TRPV1 PAM – HTS Assay for Compounds that Act as Potentiators of the Vanilloid Receptor 1. Transient receptor potential cation channel subfamily V member 1 (Homo sapiens), Q8NER1. TRPV1-expressing cells, Fluo-8 calcium influx, capsaicin EC20 potentiation. potentiation, % at 8.33 µM. 320,000 compounds, 0.02% hits. AID 540277, 2011; in the data active means potentiation above about 80%; inconclusive means between about 30% and that limit; further: 0% is about no effect
Target sequence (Q8NER1 whole entry, looked up): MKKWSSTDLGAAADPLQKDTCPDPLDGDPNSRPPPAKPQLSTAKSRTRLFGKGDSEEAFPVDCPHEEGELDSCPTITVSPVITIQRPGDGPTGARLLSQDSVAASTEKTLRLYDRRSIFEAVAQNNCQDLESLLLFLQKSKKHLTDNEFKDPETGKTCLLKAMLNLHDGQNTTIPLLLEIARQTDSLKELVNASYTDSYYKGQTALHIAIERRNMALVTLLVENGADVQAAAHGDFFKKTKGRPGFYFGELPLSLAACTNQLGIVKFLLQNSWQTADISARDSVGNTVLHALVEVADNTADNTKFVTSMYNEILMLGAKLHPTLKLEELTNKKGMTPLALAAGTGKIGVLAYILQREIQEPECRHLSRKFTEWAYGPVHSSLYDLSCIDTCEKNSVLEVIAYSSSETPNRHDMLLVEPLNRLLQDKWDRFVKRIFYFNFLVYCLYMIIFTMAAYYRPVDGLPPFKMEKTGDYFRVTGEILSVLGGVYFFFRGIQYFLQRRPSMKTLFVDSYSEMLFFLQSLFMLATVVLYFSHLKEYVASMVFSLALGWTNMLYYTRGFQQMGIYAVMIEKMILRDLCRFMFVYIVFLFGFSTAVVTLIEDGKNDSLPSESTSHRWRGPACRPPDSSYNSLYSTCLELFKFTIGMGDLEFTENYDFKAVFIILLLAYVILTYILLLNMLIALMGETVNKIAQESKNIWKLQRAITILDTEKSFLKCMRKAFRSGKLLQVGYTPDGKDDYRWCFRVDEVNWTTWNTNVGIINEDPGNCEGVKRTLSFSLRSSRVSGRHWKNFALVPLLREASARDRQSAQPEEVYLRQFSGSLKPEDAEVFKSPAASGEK
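TRPV1-expressing cells were cultured overnight at 35.5C and loaded with Fluo-8 calcium dye for 40 to 90 min at room temperature. After a 10 s baseline, compound was added and calcium influx was read kinetically for 3 min (ex 480/em 520 nm).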
KCNH2 3.1 inh – qHTS for Inhibitors of KCHN2 3.1: Mutant qHTS; 340,000 compounds, 0.95% hits; activity change, % (tested at about 1.8 µM); Potassium voltage-gated channel subfamily H member 2, brain isoform KCNH2 3.1 (human); U2OS KCNH2 3.1, thallium flux FluxOr; stronger effect = lower value;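 active means maximum activity change below -70%; inconclusive means maximum activity change from -70% to -50%; inactive means maximum activity change above -50%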;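 further: thallium influx rate constant from kinetic fluorescence after stimulation buffer; on the % scale 0 is the no-effect control and ±100 the full control effect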
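FluxOr-based Tl+ influx in U2OS cells transduced with KCNH2 3.1 virus; rate constants normalized to DMSO controls.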
TRPV1 agonist – HTS Assay for Compounds that Act as Agonists of the Vanilloid Receptor 1; 320,000 compounds, 0.19% hits; AID 540275, 2011; TRPV1-expressing cells, Fluo-8 calcium influx, agonist mode; activation, % at 8.33 µM; in the data active means activation above about 80%; inconclusive means between about 30% and that limit; further: 0% is about no effect
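Cells expressing TRPV1 were dye-loaded with Fluo-8 and read kinetically: 10 s baseline, 3 min after compound (agonist portion), then 2 min after EC20 capsaicin (allosteric enhancer portion). Calcium-bound dye fluorescence at 480/520 nm.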
MBNL1 CUG block – qHTS Assay for Inhibitors of MBNL1-poly(CUG) RNA binding. TR-FRET MBNL1-His/biotin-(CUG)12 binding, 665/545 ratio. Potency, µM (series often up to 57.5 µM), for inactives: at the top dose activity change, negative = inhibition, hits mostly inhibitors. 280,000 compounds, 0.036% hits. AID 2675, 2010; active means well fitted inhibition curve with a large enough effect in the signal ratio, with a control signal flat, not every such curve was filed as active; inconclusive means small, poorly fitted or top-dose-only effect, or effect the other way, or a change in a side signal; inactive means no such curve, though single readings can be large or run the other way; the % refers to the signal ratio; further: potency means the concentration at half of the fitted maximal effect; on the % scale 0 is the no-effect control and ±100 the full control effect
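Compound titration spanned 92 nM–58 uM against the MBNL1-His/biotin-(CUG)12 complex. After 60 min at room temperature with 5 nM streptavidin-XL665 and 0.055 ng/ul terbium anti-His, ratiometric 665/545 nm emission (Ex 340 nm) normalized to controls.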
* hit, by the source's call. Hits are enriched below; roughly 1.3% of the tested compounds scored in any of these assays.

For COc1ccc(/C=N/NC(=O)c2cccnc2)cc1CN1CCN(c2ccc(F)cc2)CC1 the results were hERG WT inh -17.8, TRPV1 PAM 0.2, KCNH2 3.1 inh -79.6*, TRPV1 agonist 2.0 and MBNL1 CUG block inconclusive.
Screening COc1ccc(/C=N/NC(=O)c2nc(-c3ccccc3)cc(-c3ccccc3)n2)cc1OC returned hERG WT inh -3.5, TRPV1 PAM 6.5, KCNH2 3.1 inh -72.4*, TRPV1 agonist 1.4 and MBNL1 CUG block 13.5%.
Screening CSc1nc2ccc(NC(=O)CSc3nnc(N)s3)cc2s1 returned hERG WT inh -8.7, TRPV1 PAM -26.4, KCNH2 3.1 inh -90.6*, TRPV1 agonist 1.2 and MBNL1 CUG block -1.2%.
For O=C(Nc1cccc([N+](=O)[O-])c1)c1cnccn1 the results were hERG WT inh 35.8, TRPV1 PAM 3.1, KCNH2 3.1 inh 21.6, TRPV1 agonist -2.6 and MBNL1 CUG block inconclusive.
For Cc1c(OC(C)C(=O)NCc2ccncc2)ccc2c3c(c(=O)oc12)CCCC3 (configuration not stated) the results were hERG WT inh -9.9, TRPV1 PAM -24.4, KCNH2 3.1 inh -77.8*, TRPV1 agonist inconclusive and MBNL1 CUG block 3.5%.
`COc1ccccc1CNC(=O)COC(=O)c1ncc(Cl)c(Cl)c1Cl` gave hERG WT inh 1.1, TRPV1 PAM -2.2, KCNH2 3.1 inh -7.3 and TRPV1 agonist 13.5.
For N#CC(C(=O)NC1CC1)c1nc2ccccc2nc1N1CCCC1 (configuration not stated) the results were hERG WT inh 7.9, TRPV1 PAM -14.3, KCNH2 3.1 inh 6.4, TRPV1 agonist inconclusive and MBNL1 CUG block 4.0%.
CCCc1cc(=O)oc2cc(OC(=O)CN3C(=O)NC4(CCCC4)C3=O)ccc12 was read as hERG WT inh -2.1, TRPV1 PAM 5.0, KCNH2 3.1 inh 6.0 and TRPV1 agonist -1.4.
Screening O=C(N/C=N/O)C1=NOC(CNc2ncc(C(F)(F)F)cc2Cl)C1 (configuration not stated) returned hERG WT inh -4.7, TRPV1 PAM -7.8, KCNH2 3.1 inh 2.2, TRPV1 agonist inconclusive and MBNL1 CUG block -4.1%.
Screening OCC1(CCCc2ccccc2)CCN(C2CCSCC2)CC1 returned hERG WT inh 26.1, TRPV1 PAM -13.1, KCNH2 3.1 inh 1.5, TRPV1 agonist 3.5 and MBNL1 CUG block 13.5%.
COc1ccc(C2CC(=O)C(C(c3ccc(O)cc3)C3C(=O)CC(c4ccc(OC)cc4)CC3=O)C(=O)C2)cc1 (configuration not stated) was read as TRPV1 PAM 8.7, TRPV1 agonist -0.1 and MBNL1 CUG block -4.6%.
For COc1cc(OC)cc(C(=O)Nc2ccc([N+](=O)[O-])cn2)c1 the results were hERG WT inh -0.3, TRPV1 PAM -8.1, KCNH2 3.1 inh -4.5, TRPV1 agonist 8.5 and MBNL1 CUG block inconclusive.
CCOc1ccc(CNCc2ccccc2Cl)cc1 was read as hERG WT inh 16.3, TRPV1 PAM -17.7, KCNH2 3.1 inh -0.9, TRPV1 agonist 17.7 and MBNL1 CUG block -1.9%.
For COc1ccc(CC(=O)N/N=C(/C)CC(=O)N(C)c2ccccc2)cc1 the results were hERG WT inh 3.7, TRPV1 PAM 1.1, KCNH2 3.1 inh -91.7*, TRPV1 agonist -3.5 and MBNL1 CUG block 5.5%.
COc1cccc(C(=O)N2CCN(S(C)(=O)=O)CC2)c1 was read as hERG WT inh 3.3, TRPV1 PAM 2.4, KCNH2 3.1 inh 4.4, TRPV1 agonist 0.1 and MBNL1 CUG block -1.4%.
For O=c1[nH]cc(CN2CCOCC2)c(=O)[nH]1 the results were hERG WT inh -2.3 and KCNH2 3.1 inh -81.8*.
`CCOCCCNC(=O)c1cc2c(s1)-c1ccccc1SC2` gave hERG WT inh -0.4, TRPV1 PAM -8.5, KCNH2 3.1 inh 3.2, TRPV1 agonist inconclusive and MBNL1 CUG block 24.4%.
`COc1cccc(COC(=O)c2nn(-c3ccccc3)nc2N)c1` gave hERG WT inh -183.9*, TRPV1 PAM -2.7, TRPV1 agonist 9.0 and MBNL1 CUG block -0.5%.
For CCn1c(/C=C/Nc2ccccc2)[n+](CC)c2cc(Cl)c(Cl)cc21 the results were hERG WT inh -131.9*, TRPV1 PAM -7.7, KCNH2 3.1 inh -97.9* and TRPV1 agonist 0.3.
O=C(Nc1cccc(NC(=O)c2cccc([N+](=O)[O-])c2)n1)c1cccc([N+](=O)[O-])c1 was read as hERG WT inh -7.3, TRPV1 PAM 6.9, KCNH2 3.1 inh -83.8*, TRPV1 agonist -6.7 and MBNL1 CUG block inconclusive.
For CCC1(O)CC2CN(CCc3c([nH]c4ccccc34)C(C(=O)OC)(c3cc4c(cc3OC)N(C=O)C3C(O)(C(=O)OC)C(OC(C)=O)C5(CC)C=CCN6CCC43C65)C2)C1 (configuration not stated) the results were hERG WT inh 26.0.
Screening COc1ccccc1CN1CCCC(C(=O)N(C)Cc2ccccc2)C1 (configuration not stated) returned hERG WT inh 1.5, KCNH2 3.1 inh 16.1 and MBNL1 CUG block -19.0%.
Screening C[C@@H]1CN([C@H](C)CO)C(=O)c2cccc(NC(=O)c3ccncc3)c2O[C@@H]1CN(C)Cc1ccc(C(=O)O)cc1 returned hERG WT inh -6.2 and KCNH2 3.1 inh -85.1*.
`O=[N+]([O-])c1ccc(N2CCN(S(=O)(=O)c3ccccc3)CC2)cc1` gave hERG WT inh -80.4*, TRPV1 PAM -2.7, KCNH2 3.1 inh -84.1*, TRPV1 agonist -3.8 and MBNL1 CUG block inconclusive.
For O=C1CCN(CCc2ccccc2)CCN1[C@H](COc1ccccc1)c1ccccc1 the results were hERG WT inh -130.3*, TRPV1 PAM -8.4, KCNH2 3.1 inh -114.7*, TRPV1 agonist 3.9 and MBNL1 CUG block 5.4%.
Screening COc1ccc(C)cc1NC(C)C(=O)NC(=O)NC1CCCCC1 (configuration not stated) returned hERG WT inh -3.0, TRPV1 PAM -13.8, KCNH2 3.1 inh -97.3* and TRPV1 agonist 17.2.
`CCC(C)Sc1ccc(-c2nc3ccc(C)cn3c2NCc2ccccc2)cc1OC` (configuration not stated) gave hERG WT inh -0.4, TRPV1 PAM 29.8, KCNH2 3.1 inh -46.6 and TRPV1 agonist 88.4*.
`OCC1(Cc2ccc(Cl)cc2)CCN(Cc2ccccc2F)CC1` gave hERG WT inh 11.4, TRPV1 PAM -7.7, KCNH2 3.1 inh inconclusive, TRPV1 agonist 13.0 and MBNL1 CUG block -6.6%.
